Data published in the supplement of paper PMC6555819.

Key:
Assay in all cases: PBM binding z-score (relative to random genomic background probes); higher = stronger binding; sequences stand for … in GC…GCGATTGACAGCGTAGAATGAAGG
[1] = system: FXR:RXRa (NR concentration 270 nM, RXRa partner concentration 90 nM)
Procedure, shortened: (§1)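 Binding z-scores take random background probes as their reference. They come from custom Agilent 4×180K protein-binding microarrays incubated 1 h with ligand-free nuclear receptor dimers, with antibodies against each partner (one per run) detecting binding. Scanned fluorescence was regression-normalized.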

[2] = system: LXRa:RXRa (NR concentration 270 nM, RXRa partner concentration 90 nM)
Procedure, shortened: as §1

[3] = system: LXRa homodimer (NR concentration 270 nM)
Procedure, shortened: as §1

[4] = system: LXRb:RXRa (NR concentration 270 nM, RXRa partner concentration 90 nM)
Procedure, shortened: as §1

[5] = system: LXRb homodimer (NR concentration 270 nM)
Procedure, shortened: as §1

[6] = system: PPARa:RXRa (NR concentration 270 nM, RXRa partner concentration 90 nM)
Procedure, shortened: as §1

[7] = system: PPARg:RXRa (NR concentration 180 nM, RXRa partner concentration 90 nM)
Procedure, shortened: as §1

[8] = system: PPARg:RXRa 270nM:90nM, anti-RXR (NR concentration 270 nM, RXRa partner concentration 90 nM)
Procedure, shortened: as §1

[9] = system: PPARg:RXRa 30nM:10nM, anti-RXR (NR concentration 30 nM, RXRa partner concentration 10 nM)
Procedure, shortened: as §1

[10] = system: PPARg:RXRa 90nM:30nM, anti-RXR (NR concentration 90 nM, RXRa partner concentration 30 nM)
Procedure, shortened: as §1

[11] = system: PPARg:RXRa DBDmut IVT, anti-RXR (DBD mutation: RXRa K156A/R161A, NR concentration 270 nM, RXRa partner concentration 90 nM)
Procedure, shortened: as §1

[12] = system: PPARg:RXRa IVT, anti-PPARg (NR concentration 270 nM, RXRa partner concentration 90 nM)
Procedure, shortened: as §1

[13] = system: PPARg DBDmut:RXRa IVT, anti-PPARg (DBD mutation: PPARg1 K132A/R137A, NR concentration 270 nM, RXRa partner concentration 90 nM)
Procedure, shortened: as §1

[14] = system: PPARg DBDmut IVT, anti-PPARg (DBD mutation: PPARg1 K132A/R137A, NR concentration 270 nM)
Procedure, shortened: as §1

[15] = system: PPARg homodimer (NR concentration 180 nM)
Procedure, shortened: as §1

[16] = system: PXR:RXRa (NR concentration 270 nM, RXRa partner concentration 90 nM)
Procedure, shortened: as §1

[17] = system: PXR homodimer (NR concentration 270 nM)
Procedure, shortened: as §1

[18] = system: RARa:RXR (NR concentration 270 nM, RXRa partner concentration 90 nM)
Procedure, shortened: as §1

[19] = system: RARa homodimer (NR concentration 270 nM)
Procedure, shortened: as §1

[20] = system: RARb:RXRa (NR concentration 270 nM, RXRa partner concentration 90 nM)
Procedure, shortened: as §1

| Sequence | PBM binding z-score [1] | PBM binding z-score [2] | PBM binding z-score [3] | PBM binding z-score [4] | PBM binding z-score [5] | PBM binding z-score [6] | PBM binding z-score [7] | PBM binding z-score [8] | PBM binding z-score [9] | PBM binding z-score [10] | PBM binding z-score [11] | PBM binding z-score [12] | PBM binding z-score [13] | PBM binding z-score [14] | PBM binding z-score [15] | PBM binding z-score [16] | PBM binding z-score [17] | PBM binding z-score [18] | PBM binding z-score [19] | PBM binding z-score [20] |
| --- | --- | --- | --- | --- | --- | --- | --- | --- | --- | --- | --- | --- | --- | --- | --- | --- | --- | --- | --- | --- |
| ATCGAAAGGTCGTGAGGAGAGTATACAGAAAGGC | 5.47 | 4.45 | 0.57 | 3.32 | 1.13 | 4.93 | 3.66 | 4.22 | 1.53 | 2.94 | 0.395 | 1.64 | 1.22 | 1.09 | 2.69 | 3.21 | 0.666 | 4.09 | 0.902 | 3.91 |
| CCTGGTTGGTCAAGGTCACACACGCTATAGGTAC | 4.28 | 4.07 | 2.43 | 3.92 | 1.12 | 4.3 | 2.92 | 3.15 | 1.15 | 2.22 | 1.12 | 3.26 | 0.676 | 0.0653 | 3.15 | 4.44 | 2.85 | 4.78 | 2.07 | 4.41 |
| TCTTGTAGATCAAAGGTTAAGAACGCCGAAGCCT | 2.02 | 2.28 | 0.21 | 2.16 | 0.138 | 4.96 | 8.19 | 7.86 | 7.43 | 8.26 | 2.38 | 3.76 | 0.351 | 0.234 | 1.19 | 2 | 0.16 | 2.42 | 0.244 | 1.86 |
| TATACAGGGTCAAAGGCCAGAATACGAATGTCGA | 6.57 | 5.89 | 2.16 | 4.62 | 2.29 | 5.89 | 7.8 | 7.19 | 5.21 | 7.33 | 1.98 | 4.81 | 2.92 | 2.34 | 2.02 | 3.86 | 0.553 | 5.78 | 0.841 | 4.28 |
| CGAACTAGGGCATCCAGGACAGTGAATACATTGA | 0.197 | -0.226 | -0.3 | -0.431 | -0.651 | 2.12 | 3.28 | 2.52 | 0.606 | 1.5 | 7.07 | 6.16 | 1.33 | 1.16 | 0.204 | -0.0736 | 0.524 | 0.0025 | -0.274 | 1.3 |
| AGTCAAAGTTCATCTAGGTAATGTAAGATATGCT | 6.48 | 6.26 | 5.38 | 4.07 | 1.98 | 4.95 | 6.59 | 6.48 | 3.67 | 5.42 | 1.01 | 3.31 | 1.3 | 1.47 | 2.6 | 5.28 | 6.34 | 3.72 | 1.8 | 4.94 |
| TCTCGGAGGACACGAAAGGTCAGCGCTCGACATC | 3.42 | 4.26 | 2.8 | 3.54 | -0.162 | 3.88 | 1.58 | 3.31 | 2.59 | 2.86 | 2.02 | 1.8 | -0.121 | 0.158 | 3.31 | 4.36 | 0.337 | 4.86 | 1.84 | 4.42 |
| CCGACTGGGGCAGAAAGCTTACCATACCATCCGG | -0.854 | -0.845 | -0.778 | -0.743 | -0.693 | -0.683 | 0.434 | -0.227 | -0.693 | -0.772 | 1.49 | 0.739 | -1.01 | -2.56 | -0.236 | -0.856 | -0.585 | -1.22 | -0.188 | -0.092 |
| ATCTCTAGGTAAAGAGAGTTCAGTGAATGCAAAT | 0.502 | 4.09 | 1.76 | 1.41 | 0.27 | 1.34 | 0.263 | 0.567 | 0.0587 | 0.356 | 2.17 | 1.38 | 0.459 | 0.197 | 0.502 | 3.71 | 3.18 | 0.79 | 0.685 | 1.16 |
| CCTAGTTGGTCAAGGTCACACGCGCTATAGGTAC | 4.49 | 3.9 | 2.29 | 3.34 | 0.902 | 4.29 | 3.54 | 3.95 | 1.23 | 3.1 | 2.5 | 3.82 | 0.145 | 0.325 | 2.68 | 4.09 | 2.6 | 4.13 | 1.78 | 4.39 |
| TAGCCTAGGTCATGGACCAGTATACCACGCGAAC | 4.39 | 3.44 | 0.268 | 2.46 | -0.208 | 4.18 | 3.5 | 3.32 | 0.758 | 2.23 | 1.67 | 3.14 | 0.484 | 0.282 | 1.64 | 1.69 | -0.467 | 2.85 | -0.128 | 3.77 |
| CAAACTAGTTCAAAGGTCAAAGTCGAGCCAACCA | 7.5 | 6.94 | 5.57 | 6.5 | 2.97 | 7.02 | 11 | 9.72 | 11.8 | 11.7 | 3.06 | 5.87 | 1.03 | 1.34 | 6.05 | 6.85 | 3.08 | 8.58 | 3.93 | 5.27 |
| GGAACGAGGGCAAGTTTATAGCAGAGTTTGATGG | 0.688 | 0.332 | -0.039 | 0.229 | -0.306 | 1.61 | 1.24 | 0.978 | 0.337 | 0.307 | 3.91 | 2.81 | 0.157 | -0.37 | 0.767 | 1.13 | 1.44 | 0.25 | -0.0736 | 2.6 |
